The source of these data is PubChem BioAssay (NCATS).

The structures appear in SMILES notation. Results filed as inconclusive are left out. Unmarked numbers belong to inactive results. Active and inactive are the calls of the source. Calls follow the shape of the dose curve; as a rule, active = well fitted curve in the direction sought with a large enough effect; inconclusive = small, poorly fitted or top-dose-only effect, or another doubt; inactive = no such curve, though single readings can be large; an effect the other way counts as inactive or inconclusive.

Assay [1] deals with Rap guanine nucleotide exchange factor 3 (Homo sapiens) (UniProt O95398). The experiment in a line: Confirmatory qHTS for antagonist of cAMP-regulated guanine nucleotide exchange factor 3 (EPAC1) (AID 1645880). Also: nearly all actives have a fitted effect of over 55% in size. Also: potency is read from the fitted curve at half-maximal effect. The gist of the method:
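Released BODIPY-GDP fluoresces less than Rap1-bound BODIPY-GDP; the signal is followed at 480/540 nm at 5-min intervals over 30 min, after 5 min at room temperature. Reactions contain 100 nM EPAC1, 250 nM RAP1B-BODIPY-GDP and 50 uM GDP; results are normalized to ATA and DMSO.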
(In general: Quantitative high-throughput screening tests each substance at several concentrations.)

The target is the same in assay [2]. The experiment in a line: Confirmatory qHTS for agonist of cAMP-regulated guanine nucleotide exchange factor 3 (EPAC1) (AID 1645881). Also: nearly all actives have a fitted effect of over 75% in size. Also: potency is read from the fitted curve at half-maximal effect.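 As to activation: EPAC1 catalysed release of BODIPY-GDP from Rap1B seen as fluorescence loss; 100% = effect of cAMP agonist control.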
Assay [3] concerns the target Rap guanine nucleotide exchange factor 4 (Homo sapiens) (UniProt Q8WZA2). The assay is described as follows: Confirmatory qHTS for agonist of cAMP-regulated guanine nucleotide exchange factor 4 (EPAC2) (AID 1645884).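 Also: nucleotide exchange releases bodipy-GDP from Rap1 and this lowers its fluorescence; nearly all actives have a fitted effect of over 65% in size.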 Also: potency is read from the fitted curve at half-maximal effect. As to activation: % is scaled to controls: 0 for no effect and ±100 for the full control effect.
For assay [4] the target is unchanged. The experiment in a line: Confirmatory qHTS for antagonist of cAMP-regulated guanine nucleotide exchange factor 4 (EPAC2) (AID 1645885). Also: nearly all actives have a fitted effect of over 25% in size. Also: potency is read from the fitted curve at half-maximal effect. As to activity change, negative = inhibition: % is scaled to controls: 0 for no effect and ±100 for the full control effect.
The target of assay [5] is Rap guanine nucleotide exchange factor 3 (Homo sapiens) (UniProt O95398). The assay is described as follows: Counterscreen qHTS for antagonist of cAMP-regulated guanine nucleotide exchange factor 3 (EPAC1) (AID 1645888). Also: % of control where 0% means no effect. The gist of the method: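 Rap1B–BODIPY-GDP (250 nM) with 50 uM GDP; compounds pin-transferred to 9.74 nM–152 uM final (activator) or from 7.32 nM upwards (inhibitor). Fluorescence Ex/Em 480/540 nm read at 5 and 30 min, then after adding cAMP or buffer, at room temperature.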
Sequence of Rap guanine nucleotide exchange factor 3 (Homo sapiens) (O95398 whole entry, looked up): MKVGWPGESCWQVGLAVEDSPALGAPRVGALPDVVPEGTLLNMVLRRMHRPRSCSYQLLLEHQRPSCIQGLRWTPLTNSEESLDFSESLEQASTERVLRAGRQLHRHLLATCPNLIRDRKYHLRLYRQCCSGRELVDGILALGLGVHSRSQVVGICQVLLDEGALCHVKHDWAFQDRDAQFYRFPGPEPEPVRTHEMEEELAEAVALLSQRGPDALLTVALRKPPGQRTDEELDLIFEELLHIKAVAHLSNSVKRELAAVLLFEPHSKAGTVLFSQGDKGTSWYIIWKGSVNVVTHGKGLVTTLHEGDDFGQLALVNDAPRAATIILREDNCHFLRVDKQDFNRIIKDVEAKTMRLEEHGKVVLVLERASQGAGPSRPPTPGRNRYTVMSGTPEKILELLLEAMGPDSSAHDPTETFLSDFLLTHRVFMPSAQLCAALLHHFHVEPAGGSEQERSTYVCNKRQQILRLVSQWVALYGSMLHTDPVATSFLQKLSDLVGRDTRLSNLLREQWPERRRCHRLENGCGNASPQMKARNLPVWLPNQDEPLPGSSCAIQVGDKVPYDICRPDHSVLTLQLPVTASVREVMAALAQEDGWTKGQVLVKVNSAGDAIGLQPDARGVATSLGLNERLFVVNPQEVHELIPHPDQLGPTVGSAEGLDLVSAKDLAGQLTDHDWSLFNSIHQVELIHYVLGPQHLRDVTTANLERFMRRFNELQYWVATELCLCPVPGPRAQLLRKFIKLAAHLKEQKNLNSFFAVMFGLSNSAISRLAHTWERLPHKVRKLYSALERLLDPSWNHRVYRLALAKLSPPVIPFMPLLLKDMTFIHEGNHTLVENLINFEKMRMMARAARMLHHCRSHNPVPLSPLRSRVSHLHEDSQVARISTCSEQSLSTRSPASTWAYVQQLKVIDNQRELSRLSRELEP

Sequence of Rap guanine nucleotide exchange factor 4 (Homo sapiens) (Q8WZA2 whole entry, looked up): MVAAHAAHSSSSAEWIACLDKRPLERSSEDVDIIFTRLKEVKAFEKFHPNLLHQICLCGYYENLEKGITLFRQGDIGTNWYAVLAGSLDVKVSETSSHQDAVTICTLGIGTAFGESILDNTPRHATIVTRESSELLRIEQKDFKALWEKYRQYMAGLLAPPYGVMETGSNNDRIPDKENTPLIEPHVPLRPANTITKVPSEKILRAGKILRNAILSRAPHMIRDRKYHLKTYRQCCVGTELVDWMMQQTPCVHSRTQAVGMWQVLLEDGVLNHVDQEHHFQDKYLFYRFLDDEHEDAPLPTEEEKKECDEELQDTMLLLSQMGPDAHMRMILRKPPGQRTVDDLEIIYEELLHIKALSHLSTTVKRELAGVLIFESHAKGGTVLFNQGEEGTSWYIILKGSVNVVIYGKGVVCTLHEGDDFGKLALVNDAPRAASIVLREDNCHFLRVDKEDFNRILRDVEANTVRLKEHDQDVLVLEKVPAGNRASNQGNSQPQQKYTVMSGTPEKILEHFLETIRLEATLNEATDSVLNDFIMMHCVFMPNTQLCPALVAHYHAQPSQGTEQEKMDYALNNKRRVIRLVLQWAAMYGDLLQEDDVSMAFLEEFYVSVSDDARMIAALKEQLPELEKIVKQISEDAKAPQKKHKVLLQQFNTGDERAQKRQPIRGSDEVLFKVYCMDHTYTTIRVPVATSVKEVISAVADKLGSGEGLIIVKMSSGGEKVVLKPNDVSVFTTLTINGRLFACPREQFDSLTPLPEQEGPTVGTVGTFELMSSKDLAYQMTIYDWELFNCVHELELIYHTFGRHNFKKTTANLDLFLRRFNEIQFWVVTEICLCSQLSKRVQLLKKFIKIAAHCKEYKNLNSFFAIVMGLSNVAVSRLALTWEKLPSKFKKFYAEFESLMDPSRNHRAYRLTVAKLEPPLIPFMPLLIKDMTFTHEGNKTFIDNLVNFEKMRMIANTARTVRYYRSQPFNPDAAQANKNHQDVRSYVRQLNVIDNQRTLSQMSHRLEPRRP

For `COc1cc2cc(CNc3ccc(C)cc3)c(=O)n(CC(=O)Nc3ccc(F)cc3F)c2cc1OC`, the Potency result in assay [1], in assay [2], in assay [3], in assay [4] and in assay [5] was “inactive” each time.
On to `CCc1nc2c(OCc3ccc(Cl)cc3)cccn2c1N(C)C(=O)c1ccccc1F`, for which the Potency result in assay [1], in assay [2] and in assay [4] was “inactive” each time. Besides, in assay [3], the activation is 3.03% [at 17.1 µM, percent relative to cAMP agonist control]. In addition, the activity change, negative = inhibition in assay [5] was -10.9% [at 30.8 µM].
Turning to `O=C1Nc2ccccc2Nc2ncccc21`, the Potency entry in assay [1], in assay [2] and in assay [4] was “inactive” throughout. Moreover, in assay [3], the activation was -4.86% [at 17.1 µM, percent relative to cAMP agonist control]. In addition, the activity change, negative = inhibition in assay [5] was 0.957% [at 30.8 µM].
On to `CCNC(=O)C1(C)CCN(C(=O)c2ccc(C(=O)OC)cc2)C1` (stereo not given), for which the Potency entry in assay [1], in assay [2], in assay [3], in assay [4] and in assay [5] was “inactive” in each case.
For `COc1ccc(-c2cc(C(F)F)n3ncc(C(=O)N4CCc5ccccc54)c3n2)cc1`, the Potency result in assay [1], in assay [2], in assay [3], in assay [4] and in assay [5] was “inactive” throughout.
Turning to `CC(=NNC(=O)c1ccccc1N)c1ccccc1O`, the Potency in assay [1] is 2.51 µM (active). Moreover, the Potency entry in assay [2] and in assay [4] was “inactive” in each case. The activation in assay [3] is 0.484% [at 17.1 µM, percent relative to cAMP agonist control]. Moreover, the activity change, negative = inhibition in assay [5] was -1.34% [at 30.8 µM].
As to `CCOC(=O)COc1ccc(Br)cc1/C=C\c1[nH]c(=O)[nH]c(=O)c1[N+](=O)[O-]`, the Potency in assay [1] was 20 µM (active). Further, the Potency result in assay [2] and in assay [4] was “inactive” throughout. Moreover, the activation in assay [3] is 4.81% [at 17.1 µM, percent relative to cAMP agonist control]. Besides, the activity change, negative = inhibition in assay [5] is -24.7% [at 30.8 µM].
With `CNc1ccc(/C=C(\C#N)C(=O)Nc2ccccn2)cc1[N+](=O)[O-]`, the Potency result in assay [1], in assay [2] and in assay [4] was “inactive” each time. For the same compound, in assay [3], the activation is 0.449% [at 17.1 µM, percent relative to cAMP agonist control]. Also, the activity change, negative = inhibition in assay [5] was -23.3% [at 30.8 µM].
With `Cc1c(C(=O)NCc2ccc(F)cc2)sc(=O)n1Cc1ccccc1F`, the Potency entry in assay [1], in assay [2], in assay [3] and in assay [5] was “inactive” in each case. Also, the Potency in assay [4] was 67.5 µM (active).
For `N#C/C(=C/c1ccc(N2CCOCC2)o1)c1nc2ccccc2[nH]1`, the Potency result in assay [1] and in assay [5] was “inactive” each time. Moreover, the Potency in assay [2] is 112 µM (active); in assay [3], 89.1 µM (active); in assay [4], 42.6 µM (active).
As for `CCc1ccc(/C=C2/SC(=S)N(CCCC(=O)Nc3ccccc3C(=O)O)C2=O)cc1`, the Potency in assay [1] is 75.7 µM (active). Besides, the Potency entry in assay [2], in assay [3], in assay [4] and in assay [5] was “inactive” each time.
Take `CCOC(=O)N1CCN(c2ccc(S(=O)(=O)N(Cc3ccccc3)Cc3ccccc3)cn2)CC1`: the Potency entry in assay [1], in assay [2], in assay [3], in assay [4] and in assay [5] was “inactive” each time.
For the compound `CCC(C(=O)OCC(=O)Nc1cc(C)ccc1OC)c1ccccc1` (stereo not given), the Potency result in assay [1], in assay [2] and in assay [4] was “inactive” throughout. In assay [3], the activation was 3.82% [at 17.1 µM, percent relative to cAMP agonist control]. In addition, in assay [5], the activity change, negative = inhibition was -13% [at 30.8 µM].
In the case of `COc1cc2cnc(-c3ccccc3)c(C(=O)c3ccc(F)cc3)c2cc1OC`, the Potency entry in assay [1], in assay [2] and in assay [4] was “inactive” in each case. Moreover, the activation in assay [3] is 4.26% [at 17.1 µM, percent relative to cAMP agonist control]. In assay [5], the activity change, negative = inhibition was -6.2% [at 30.8 µM].
For `Cc1ccc(S(=O)(=O)N2CCC(C(=O)Nc3ccccc3N3CCCCC3)CC2)cc1C`, the Potency entry in assay [1], in assay [2], in assay [3], in assay [4] and in assay [5] was “inactive” in each case.
Regarding `Cc1cccc(Cc2cnc(N3C(=N)SC(c4ccccc4)C3=O)s2)c1` (stereo not given), the Potency result in assay [1], in assay [2], in assay [3], in assay [4] and in assay [5] was “inactive” throughout.
On to `COc1cc(S(=O)(=O)Nc2ccc(C)cc2)ccc1N=Cc1c(C)c(C#N)c(=O)n(C)c1O`, for which the Potency entry in assay [1], in assay [2], in assay [3], in assay [4] and in assay [5] was “inactive” in each case.
Turning to `NS(=O)(=O)c1ccc(NC2=CC(=O)C(=O)c3ccccc32)cc1`, the Potency in assay [1] is 26.9 µM (active); in assay [4], 84.9 µM (active). Also, the Potency result in assay [2], in assay [3] and in assay [5] was “inactive” throughout.
`CN1OC[C@@H]2CN(C(=O)CCc3ccccc3)[C@H](c3cccc(-c4ccc(C#N)cc4)c3)C[C@@H]21`: the Potency entry in assay [1], in assay [2], in assay [3], in assay [4] and in assay [5] was “inactive” in each case.
`CC(=O)c1ccc(NC(=O)CSc2nc(Nc3ccccc3)nc(N3CCOCC3)n2)cc1`: the Potency entry in assay [1], in assay [2], in assay [3], in assay [4] and in assay [5] was “inactive” each time.
Turning to `CCC1CCCCN1CCCNC(=O)c1csc2c1CCCCC2` (stereo not given), the Potency result in assay [1], in assay [2], in assay [3], in assay [4] and in assay [5] was “inactive” each time.
As to `CC(C)OP(=O)(c1ccc(N(C)C)cc1)C(Nc1ccccc1)c1ccccc1` (stereo not given), the Potency result in assay [1], in assay [2], in assay [3], in assay [4] and in assay [5] was “inactive” in each case.
In the case of `COc1ccc(C(=O)NCC2(c3ccccc3)CCCC2)c(OC)c1`, the Potency entry in assay [1], in assay [2] and in assay [4] was “inactive” in each case. Further, the activation in assay [3] was -2.19% [at 17.1 µM, percent relative to cAMP agonist control]. In addition, the activity change, negative = inhibition in assay [5] was -13.7% [at 30.8 µM].
In the case of `Cc1onc(-c2c(F)cccc2Cl)c1C(=O)OCC(=O)N(C)c1ccccc1`, the Potency result in assay [1], in assay [2] and in assay [4] was “inactive” in each case. In assay [3], the activation is 4.47% [at 17.1 µM, percent relative to cAMP agonist control]. Also, the activity change, negative = inhibition in assay [5] is -6.38% [at 30.8 µM].
